MT1-MMP txn act: activates MT1-MMP transcription. activation factor at 10 µM. 86,000 compounds, 0.16% hits. HT1080 MT1-MMP promoter luciferase reporter, luminescence, overnight; stronger effect = higher value;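 active means activation factor of at least 2 for MT1-MMP transcription at 10 µM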
PostGolgi ctrl: growth of the yeast control strain, post-Golgi counter-screen | efflux-deficient yeast background strain, growth absorbance A615, 16 h | inhibition, % at 10 µM | 98,000 compounds, 5% hits | AID 738
PostGolgi yeast: growth inhibition of a yeast mutant, post-Golgi transport screen; 98,000 compounds, 0.9% hits; inhibition, % at 10 µM; post-Golgi transport phenotypic cell assay;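 further: yeast cells grown in 1536-well plates; yeast grown about 18 h at 30C before absorbance read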
Measles CPE: protection of cells from measles virus | Measles virus-infected cells, CPE protection, absorbance | protection (pct of control), % at 4 µM | 140,000 compounds, 1.5% hits; in the data active means protection mostly above about 24%, no sharp cut-off; inactive means mostly below about 26%
The depositor's hits bear a star; nt = not tested or not shown. The list is not random: actives were taken first. Their share in the collection is about 5.3%. Unless noted, no stated cut-off is given here; in the data, active means inhibition above about 30%; inactive means the rest.

SMILES | MT1-MMP txn act | PostGolgi ctrl | PostGolgi yeast | Measles CPE
CCC(C)Oc1nc2ccccc2nc1NS(=O)(=O)c1ccccc1 (configuration not stated) | 1.1 | 31* | -5 | 7
CC(=O)/C=C1/SC(CC(=O)O)C(=O)N1c1ccccc1 (configuration not stated) | 1.1 | nt | nt | 19
O=C(NC(Cc1ccccc1)C(=O)O)/C(=C/c1ccc(F)cc1)NC(=O)c1ccccc1 (configuration not stated) | nt | nt | nt | 12
CCOc1ccccc1C(=O)N(C)Cc1cc2ccccc2[nH]c1=O | 1.1 | -3 | 7 | 3
COc1cc2c(cc1NC(=O)C(C)OC(=O)C1CC(=O)N(Cc3ccco3)C1)oc1ccccc12 (configuration not stated) | 2.1* | 23 | -3 | 19
Nc1cc(N)c(OCC(F)(F)F)cc1OCC(F)(F)F | 1 | -2 | 30* | 19
Cn1cc(Cl)c(C(=O)N/N=C/c2ccc(OS(=O)(=O)c3ccccc3)cc2)n1 | 1.1 | nt | nt | 13
Cc1ccc(S(=O)(=O)NNC(=O)c2sc(=S)n(C)c2C)cc1 | nt | nt | nt | 12
COC(=O)[C@@]1(Cc2ccccc2)[C@H]2c3cc(C(=O)N4CCCC4)n(Cc4nc5ccccc5[nH]4)c3C[C@H]2CN1C(=O)c1ccccc1 | 1.2 | nt | nt | nt
Cc1ccc(C(=O)N2CCN(c3cc(=O)[nH]nc3-c3ccccc3)CC2)cc1 | nt | 1 | -9 | 38*
O=C(NCc1ccco1)c1ccc(CNc2c(N3CCCCC3)c(=O)c2=O)cc1 | nt | nt | nt | 2
C[C@@H](C(=O)N[C@@H](CO)Cc1ccccc1)[C@H]1C[C@]1(C)[C@H](NC(=O)OCc1ccccc1)c1ccccc1 | 1.2 | nt | nt | nt
CSCCC(NC(=O)c1ccccc1)C(=O)Nc1ccc(NC(C)=O)cc1 (configuration not stated) | nt | nt | nt | 7
Cc1ccc(C(=O)NCc2occc2C(=O)O)o1 | 1.4 | -3 | 34* | 5
Cc1ccc(-n2nc(C)c3c(C(=O)OCC(=O)N(C)C4CCS(=O)(=O)C4)cc(-c4ccccc4)nc32)cc1 (configuration not stated) | nt | nt | nt | 10
c1ccc(-c2nc(NCc3ccco3)c3oc4ccccc4c3n2)cc1 | 1.2 | 34* | 9 | 0
O=C(O)C1CCCCC1C(=O)NCc1ccc(F)cc1 (configuration not stated) | 1 | 10 | 4 | 4
O=C1C=C(Nc2ccc(Cl)cc2)CC(c2ccc(Cl)cc2)C1 (configuration not stated) | nt | 52* | 8 | 11
O=C(CN1C(=O)CCC1=O)c1ccc(-c2ccccc2)cc1 | nt | nt | nt | 33*
CCOC(=O)C1CCCN(c2ncnc3c2oc2ccccc23)C1 (configuration not stated) | 1.5 | 33* | 3 | 10
O=C(Nc1ccccc1)N1CCCC2CCCCC21 (configuration not stated) | 1.5 | 1 | 30* | 31
COc1ccccc1NC(=O)C1CCCN(c2nc(C)cc(C)n2)C1 (configuration not stated) | 1.3 | nt | nt | 33*
O=C(CNCCC1=CCCCC1)Nc1ccc(N2CCCCCC2)cc1 | 1.1 | 100* | -1 | 13
COc1ccc(-c2cc(C(F)(F)F)nc(NCc3ccco3)n2)cc1OC | 1.1 | 1 | 0 | 4
O=C(CCn1cnc2ccccc2c1=O)Nc1nc2c(s1)CCCC2 | 1.1 | 4 | 0 | 20
O=[N+]([O-])c1ccc(Oc2c(F)c(F)nc(N3CCCC3)c2F)cc1 | nt | 14 | 13 | 5
O=S1(=O)Nc2c(ccc3cccnc23)-c2ccccc21 | nt | 72* | 85* | 5
Cc1cc(C)nc(-n2nc(C)cc2NC(=O)CNC(C)c2ccccc2)n1 (configuration not stated) | nt | 34* | 8 | 33
O=c1c2ccccc2nnn1Cc1ccccn1 | 1.2 | -6 | -4 | 63*
Cc1ccc(-c2csc3ncnc(N4CCN(C(=O)c5ccccc5)CC4)c23)cc1 | nt | 32* | 7 | 2
